A selection: hits, their analogues and other compounds. The true share with any hit is near 2%.
H9c2 TAG inh: inhibitors of triacylglycerol accumulation, primary screen, cell-based, uHTS, fluorescence, H9c2; inhibition, % at 12.5 µM; 0.66% of 230,000 active; H9c2 cells, Nile Red lipid (TAG) fluorescence; cells loaded with 200 µM oleic acid;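 active means pattern-corrected inhibition of lipid staining of at least 50% with the nuclear-stain viability signal not falling by more than 50%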
CHT allo act: CHT positive allosteric modulators, primary screen, cell-based, membrane potential dye, choline EC20; CHT-expressing cells; stronger effect = higher value; LV-AA mutant CHT in HEK293 cells; 0.49% of 310,000 active; B-score at 10 µM; AID 488977, 2010; High affinity choline transporter 1 (Homo sapiens), Q9GZV3;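 active means initial fluorescence not abnormally high and integrated response B-score, plate-corrected, over 3 SD above library mean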
Target sequence (Q9GZV3 whole entry, looked up): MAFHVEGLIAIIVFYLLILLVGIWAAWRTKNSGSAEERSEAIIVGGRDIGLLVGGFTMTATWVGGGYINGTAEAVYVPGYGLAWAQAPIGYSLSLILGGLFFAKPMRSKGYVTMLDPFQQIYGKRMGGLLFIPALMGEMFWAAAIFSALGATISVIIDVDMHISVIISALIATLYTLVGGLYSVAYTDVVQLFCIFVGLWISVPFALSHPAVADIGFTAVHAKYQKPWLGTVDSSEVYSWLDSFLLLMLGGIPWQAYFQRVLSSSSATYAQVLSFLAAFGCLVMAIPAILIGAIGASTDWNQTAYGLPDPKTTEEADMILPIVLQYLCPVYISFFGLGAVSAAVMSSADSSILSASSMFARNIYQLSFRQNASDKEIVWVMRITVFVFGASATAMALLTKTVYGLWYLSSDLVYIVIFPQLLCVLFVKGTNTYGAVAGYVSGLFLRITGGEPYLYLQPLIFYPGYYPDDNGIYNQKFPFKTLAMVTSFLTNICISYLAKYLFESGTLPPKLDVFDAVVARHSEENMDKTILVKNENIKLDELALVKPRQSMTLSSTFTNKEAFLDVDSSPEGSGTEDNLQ
Kir21 block: inhibitors of mouse Kir2.1 inward-rectifier potassium channel | HEK293-Kir2.1, FluxOR thallium flux fluorescence; stronger effect = lower value | Inward rectifier potassium channel 2 (Mus musculus), P35561 | B-score at 10 µM | 0.85% of 310,000 active;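 active means fluorescence ratio B-score at or below minus 3 SD of library scores, with starting-brightness B-score within 2 SD, cut at about -4.2 in these data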;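 further: channel flux triggered by added potassium and thallium sulfate stimulus; B-score of peak minus minimum fluorescence over baseline after thallium stimulus; more negative B-score means stronger Kir2.1 block with less thallium influx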
CHT inh: inhibitors of human choline transporter CHT; High affinity choline transporter 1 (Homo sapiens), Q9GZV3; CHT-expressing cells, membrane potential dye, choline response; stronger effect = lower value; B-score at 10 µM; 0.86% of 310,000 active; AID 488975, 2010;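 active means B-score over 3 SD under the library average, and starting fluorescence ratio not unusually high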;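 further: choline stimulus applied at its EC90 after an EC20 pre-addition; B-score computed on integrated fluorescence ratio after choline addition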
H9c2 TAG conf: triacylglycerol accumulation inhibitors, retest, confirmation, cell-based, single concentration, Nile Red fluorescence, H9c2; 71% of 990 active; shares compounds with H9c2 TAG inh; H9c2 lipid accumulation; cells loaded with 200 µM oleic acid; inhibition, % at 12.5 µM;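 active means mean inhibition across replicates of 40% or more; inactive means mean inhibition below 40%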
A number is an active result; i = inactive; nt = not tested or not shown.

SMILES	H9c2 TAG inh	CHT allo act	Kir21 block	CHT inh	H9c2 TAG conf
COc1cccc(NC(=S)N2CCC(c3ccc(C)cc3)C2)c1 (configuration not stated)	nt	i	i	i	nt
COc1ccc(C(C(=O)NC(C)(C)C)N(Cc2ccco2)C(=O)CCC(=O)Nc2cc(C)on2)cc1 (configuration not stated)	56	i	i	i	46
Cc1nc2ccccc2c(=O)n1CCN1CCOCC1	nt	i	i	i	nt
CCC(C)(C)NC(=O)C(c1ccc(OC)cc1)N(Cc1ccco1)C(=O)CCC(=O)Nc1cc(C)on1 (configuration not stated)	70	i	i	i	57
Cc1noc(C)c1COc1cccc(C(=O)OCC(=O)N2CC(=O)Nc3ccccc32)c1	66	i	i	i	89
Cc1oc2ccc(O)cc2c1C(=O)c1ccc(Br)cc1	i	i	i	i	nt
COc1cc(C)c(S(=O)(=O)N2CCN(C)CC2)cc1C	i	i	i	i	nt
COc1ccc(N2CCN(CC(=O)c3c(C)n(C)c4ccc(OC)cc34)CC2)cc1	55	i	i	i	i
CCCn1c(=O)n(CC(=O)NCC2CCCO2)c(=O)c2c3c(sc21)COC(C)(C)C3 (configuration not stated)	nt	i	i	i	nt
O=C(c1cc(-c2ccncc2)nc2c(Cl)cccc12)N1CCN(c2ccccc2F)CC1	56	i	i	i	69
Cc1cc(N/N=C/c2cccc([N+](=O)[O-])c2)nc(-n2nc(C)cc2C)n1	71	i	i	i	i
COc1ccc(-c2noc(-c3ccccc3C(=O)Nc3cccnc3)n2)cc1	57	i	i	i	i
CCCCn1nc(C(=O)Nc2ccc3c(c2)OCCO3)c2ccccc2c1=O	i	nt	nt	nt	nt
CCN(CC)CCNC(=O)C(Cl)=C1C(Cl)=C(Cl)C(Cl)=C1Cl	78	nt	nt	nt	74
CCC(C)(C)NC(=O)C(c1cccn1C)N(Cc1ccc(OC)cc1)C(=O)Cn1nnc2ccccc21 (configuration not stated)	67	i	i	i	50
Cc1ccc(NC(=O)CSc2nnnn2-c2ccc3c(c2)OCO3)cc1C	57	i	i	i	i
O=C(NC(=S)Nc1ccccc1O)c1ccc(-c2ccc(Cl)cc2)o1	i	i	i	i	nt
CCC(C)(C)NC(=O)C(c1ccc(C)cc1)N(Cc1ccco1)C(=O)CCC(=O)Nc1nccs1 (configuration not stated)	66	i	i	i	65
O=C(CN1CCCC1)Nc1ccc(OCc2ccccc2)cc1	i	i	i	i	nt
COc1ccc(-c2cc(CNc3nc(NC(C)C)nc4cc(-c5ccccc5)sc34)on2)cc1	96	nt	nt	nt	79
O=C(Cc1ccccc1)NC(Nc1cccc2ccccc12)C(Cl)(Cl)Cl (configuration not stated)	58	i	i	i	i
Cc1cc2c(cc1C)CSC(c1ccccc1OC(=O)C(C)C)SC2	52	i	i	i	i
Cc1cc2nc(-c3ccc4c(c3)CCC4)ccn2n1	i	i	i	i	nt
CCOc1ccc(OCCC(=O)N(CC)CC(=O)Nc2ccccc2C(F)(F)F)cc1	i	i	i	i	nt
Cc1cccc(-c2cc3nc(C)c(C)c(NCCCn4ccnc4)n3n2)c1	i	i	i	i	nt
SMILES	H9c2 TAG inh	CHT allo act	Kir21 block	CHT inh	H9c2 TAG conf
O=C1N[C@@H](Cc2ccccc2)COC(=O)[C@@H](Cc2ccc(F)cc2)CC/C=C/C[C@@H]1CC(=O)N(CCO)Cc1ccccc1	55	nt	nt	nt	44
CC(=O)Nc1ccc2nc3ccccc3nc2c1	i	i	i	i	nt
O=c1c(-c2ccc(Cl)cc2)c[nH]n1-c1ccccc1	nt	i	i	i	nt
CC(C)(C)[C@@H]1C=C(C(=O)N2CCN(Cc3ccc4c(c3)OCO4)CC2)O[C@H](OCc2ccc(CO)cc2)C1	i	i	i	i	nt
CC(OC(=O)c1cc2sccc2n1C)C(=O)NCc1cccs1 (configuration not stated)	nt	i	i	i	nt
CCCC(=O)Nc1ccc2nc(SCC(=O)Nc3ccc(N4CCOCC4)c(Cl)c3)sc2c1	51	i	i	i	i
CCOC(=O)c1c(NC(C)=O)sc2c(OCC(O)CN(CC)CC)c(Br)ccc12 (configuration not stated)	69	i	i	i	47
O=C(CN1C(=O)NC2(CCCCCCC2)C1=O)Nc1ccc(Br)cc1Br	i	nt	nt	nt	nt
N#Cc1ccc(C(=O)N(Cc2ccco2)c2c(N)n(Cc3ccccc3)c(=O)[nH]c2=O)cc1	i	nt	nt	nt	nt
CCn1c(SCC(=O)NCCc2ccccc2)nnc1-c1cccs1	i	i	i	i	nt
NC(=S)Nn1c(-c2ccccc2)nc2ccccc2c1=O	nt	i	i	i	nt
Cc1ccsc1C1Nc2ccccc2-c2nc3ccccc3n21 (configuration not stated)	i	i	i	i	nt
Cc1cc(N/N=C/c2ccccc2[N+](=O)[O-])nc(-n2nc(C)cc2C)n1	i	i	i	i	nt
Cc1ccc(Cn2c(C(C)Nc3nc(-c4ccc(Cl)c([N+](=O)[O-])c4)cs3)nc3cc(C(F)(F)F)ccc32)cc1 (configuration not stated)	70	i	i	i	71
Cc1cc(N/N=C/c2cccc(Cl)c2)nc(-n2nc(C)cc2C)n1	53	i	i	i	41
CCN(CC)CC(=O)Nc1ccc2c(c1)N(C(=O)CN(CC)CC)c1ccccc1CC2	nt	i	i	i	nt
CC(C)CNS(=O)(=O)c1ccc(CCC(=O)Nc2cc(Cl)ccc2Oc2ccccc2)cc1	55	i	i	i	i
O=C(CSc1nc2ccc(Nc3nc(N4CCOCC4)nc(N4CCOCC4)n3)cc2s1)Nc1ccccc1F	73	i	i	i	78
O=C1OCCN1C(=O)[C@H]1[C@H](c2ccc(Cl)cc2)C(c2ccc(F)cc2)=NN1c1ccc(Br)cc1	105	nt	nt	nt	i
Cc1c(CN2CCN(CC(C)C)C(CCO)C2)[nH]c2ccc(Cl)cc12 (configuration not stated)	nt	i	i	i	nt
O=C(Nc1cccc([N+](=O)[O-])c1)NN1CCCCCC1	i	nt	nt	nt	nt
CCN1C(=O)[C@H]2[C@@H](c3ccc(C)cc3)N3C(=O)N(c4cccc(Br)c4)C(=O)[C@@]3(CC(C)C)[C@H]2C1=O	i	i	i	i	nt
Cc1sc(NC(=O)c2cccc([N+](=O)[O-])c2)c(C(N)=O)c1-c1ccc(C(C)(C)C)cc1	82	i	i	i	i
COc1ccc(CN2CCN(C(=O)c3ccc(S(=O)(=O)NCc4ccco4)cc3)CC2)cc1	i	nt	nt	nt	nt
CCOC(=O)C1=C(CC)Nc2ccccc2N/C1=N\S(=O)(=O)c1ccccc1OC	i	nt	nt	nt	nt
